Records with an inconclusive call do not appear. Activity calls are given as the source filed them. Rule for the calls: active = hit-call score of the fitted dose curve at least 0.9, where 1 is the maximum; inconclusive = response in the unintended direction; inactive = score below 0.9.
molecular target: human Constitutive Androstane Receptor (CAR), NR1I3 (gene 9970) (UniProt Q14994); assay: NVS_NR_hCAR_Antagonist: NovaScreen (NVS) Nuclear Receptor Binding Assay for human Constitutive Androstane Receptor Antagonism (CAR) (AID 2283344)
Sequence (Q14994 whole entry, looked up): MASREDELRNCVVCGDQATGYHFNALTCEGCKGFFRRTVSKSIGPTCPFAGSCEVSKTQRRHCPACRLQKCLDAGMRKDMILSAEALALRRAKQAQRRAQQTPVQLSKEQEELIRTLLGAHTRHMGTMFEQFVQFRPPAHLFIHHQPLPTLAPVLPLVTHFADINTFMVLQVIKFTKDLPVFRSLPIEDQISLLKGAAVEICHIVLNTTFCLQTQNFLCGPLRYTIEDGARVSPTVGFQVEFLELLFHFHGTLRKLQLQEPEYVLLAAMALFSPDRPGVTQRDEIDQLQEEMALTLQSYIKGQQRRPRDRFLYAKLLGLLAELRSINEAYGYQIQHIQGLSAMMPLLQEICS
Method: NVS_NR_hCAR_Antagonist is a biochemical, single-readout assay that uses extracted gene-proteins in a cell-free assay. Measurements were taken 1 hour after chemical dosing in a 384-well plate.NVS_NR_hCAR_Antagonist is one of one assay component(s) measured or calculated from the NVS_NR_hCAR_Antagonist assay. It is designed to make measurements of fluorescent resonance energy transfer, a form of binding reporter, as detected with fluorescent resonance energy transfer signals by Time-Resolved Fluorescence Resonance Energy Transfer (TR-FRET) technology.Data from the assay component NVS_NR_hCAR_Antagonist was analyzed into 1 assay endpoint. This assay endpoint, NVS_NR_hCAR_Antagonist, was analyzed in the positive analysis fitting direction relative to DMSO as the negative control and baseline of activity. Using a type of binding reporter, loss-of-signal activity can be used to understand changes in the binding as they relate to the gene NR1I3. Furthermore, this assay endpoint can be referred to as a primary readout, because the performed assay has only produced 1 assay endpoint. To generalize the intended target to other relatable targets, this assay endpoint is annotated to the nuclear receptor intended target family, where the subfamily is non-steroidal.
Binding assays used specific radioligands (tritiated, iodinated) with non-radioactive competitive displacement ligands in agonist or antagonist protocols (as indicated) and various reference compounds and inhibitors to titrate specific binding to receptors and transporters. Most enzyme assays (CYPs, kinases, phosphatases, proteases, HDACs) used recombinant protein and specific substrates (fluorescence mostly, some colorimetric and radioactive) and inhibitors, followed by a biochemical separation of substrate and product. All assays for the biochemical HTS were initially run in duplicate at a single concentration (10 uM for CYP450 assays and 25 uM for all others). […] Each assay was run with positive and negative controls, and concurrent controls on every plate. The follow-up (secondary) screen tested active chemical-pairs in concentration series, as well as a few additional assays not tested in the primary screen, some selected negative inactives, and several cases re-run in the concentration series for confirmatory purposes.

Row | SMILES | outcome | AC50
1 | COCC(=O)N(c1c(C)cccc1C)C(C)C(=O)OC (stereo not drawn) | inactive | 
2 | CC(C)=CC1C(C(=O)OCc2coc(Cc3ccccc3)c2)C1(C)C (stereo not drawn) | inactive | 
3 | CCCCC(C#N)(Cn1cncn1)c1ccc(Cl)cc1 (stereo not drawn) | inactive | 
4 | C=C(C)CN(CC)c1c([N+](=O)[O-])cc(C(F)(F)F)cc1[N+](=O)[O-] | inactive | 
5 | COC(=O)NS(=O)(=O)c1ccc(N)cc1 | inactive | 
6 | CCOP(=O)(OCC)Oc1nc(Cl)c(Cl)cc1Cl |  | 16.1 µM (active)
7 | O=C1C2CC=CCC2C(=O)N1SC(Cl)(Cl)Cl (stereo not drawn) | inactive | 
8 | CC(C)NC(=O)N1CC(=O)N(c2cc(Cl)cc(Cl)c2)C1=O | inactive | 
9 | CN=C=S | inactive | 
10 | COP(=S)(OC)Oc1ccc([N+](=O)[O-])c(C)c1 | inactive | 
11 | COC(=O)c1c(C(F)F)nc(C(F)(F)F)c(C2=NCCS2)c1CC(C)C | inactive | 
12 | CNC(=O)Oc1cccc2ccccc12 | inactive | 
13 | COP(=S)(OC)SCn1nnc2ccccc2c1=O | inactive | 
14 | CCOc1cc(C(C)(C)C)ccc1C1COC(c2c(F)cccc2F)=N1 (stereo not drawn) | inactive | 
15 | CCOc1nc(F)cc2nc(S(=O)(=O)Nc3c(Cl)cccc3Cl)nn12 | inactive | 
16 | CC(C)C1(C)N=C(c2ncccc2C(=O)O)NC1=O (stereo not drawn) | inactive | 
17 | CCOC(=O)C(C)OC(=O)c1cc(Oc2ccc(C(F)(F)F)cc2Cl)ccc1[N+](=O)[O-] (stereo not drawn) | inactive | 
18 | N#Cc1c(Cl)cccc1Cl | inactive | 
19 | CCC(C)n1c(=O)[nH]c(C)c(Br)c1=O (stereo not drawn) | inactive | 
20 | CC(C)Oc1cccc(NC(=O)c2ccccc2C(F)(F)F)c1 | inactive | 
21 | CCCCOCN(C(=O)CCl)c1c(CC)cccc1CC |  | 14.6 µM (active)
22 | CC(C)(C)C(=O)C(Oc1ccc(Cl)cc1)n1cncn1 (stereo not drawn) | inactive | 
23 | CCN(CC)C(=O)C(C)Oc1cccc2ccccc12 (stereo not drawn) |  | 34.2 µM (active)

Reference: PubChem BioAssay (EPA / NIEHS)
